The values below come from PubChem BioAssay AID602399 (Sanford-Burnham Center for Chemical Genomics, 2012).

Each structure is given as a SMILES string. Hit rate of the full screen: of about 360,000 compounds, about 2,800 (0.78%) were called active. No stated cut-off is given here; in the data, active means inhibition above about 26%; inactive means the rest. For the sample, actives were picked, then their nearest neighbours and some compounds at random.

The assay deals with Nicotinate-nucleotide adenylyltransferase NadD (Staphylococcus aureus N315). Briefly: inhibitors of S. aureus NadD, primary screen, biochemical, colorimetric, uHTS (AID 602399). Conditions: purified NadD enzyme, colorimetric absorbance read-out; at 20 µM; active compounds read high.
Turning to `Cc1noc(/C=C/c2ccco2)c1S(=O)(=O)N1CCC(C(=O)N2CCc3ccccc32)CC1`, the inhibition is 31.6% (active).
Consider `Cc1ccc2nc(SCC(=O)N3CC(C)OC(C)C3)nc(=O)n2c1` (centres undefined), for which the inhibition was -2.71% (inactive).
On to `CCCn1c(C(C)Nc2nc(-c3ccc(C)cc3)cs2)nc2cc(Cl)c(N3CCCCC3)cc21` (centres undefined), for which the inhibition was 30.3% (active).
The figure for `CC1=NN(c2cccc(Cl)c2)C(=O)C12CC(C)=C(C)CS2` (centres undefined) is -3.46% (inactive); for `COC(=O)c1ccc2nc(-c3cccc(Br)c3)c(Cc3ccc(OC)cc3C)n2c1` it is 20.8% (inactive); for `NS(=O)(=O)c1ccc(NS(=O)(=O)/C=C/c2ccccc2)cc1` it is -1.06% (inactive).
For `O=C(OCc1cn(-c2ccc(Cl)c(Cl)c2)nn1)c1ccccc1Cl`, the inhibition is 0.666% (inactive).
Consider `Cn1ncc([N+](=O)[O-])c1C(=O)Nc1cc(Cl)ccc1Cl`, for which the inhibition is -3.19% (inactive).
Next, `CC1(C)C(C=C(Cl)Cl)C1C(=O)NC(O)C(=O)c1ccccc1` (centres undefined): -1.25% (inactive); `Cc1c2cnn(-c3ccccc3)c(=O)c2c(C)n1CCCC(=O)N1CCN(C)CC1`: 4.17% (inactive); `CCOc1ccc2nc(N3CCCN(C(=O)Nc4ccccc4C)CC3)c(C#N)cc2c1`: 36.8% (active).
In the case of `Nc1nc2n(n1)C(c1ccco1)CC(c1ccc(Cl)c(Cl)c1)N2` (centres undefined), the inhibition is 47.1% (active).
Regarding `CCCc1cc(=O)[nH]c(SCC(=O)Nc2sc3c(c2C#N)CCCC3)n1`, the inhibition is 0.874% (inactive).
The figure for `Cc1nccc(-c2ccc(-n3c(C)ccc3C)cc2)n1` is 3.88% (inactive).
Next, `O=C(CSc1nc2ccccc2c(=O)[nH]1)Nc1nc(-c2ccc(Br)cc2)cs1`: 42.3% (active); `O=C(CC1SC(=Nc2ccccc2)N(Cc2ccccn2)C1=O)Nc1cccc(Cl)c1` (centres undefined): 7.98% (inactive); `O=C1/C(=C/c2ccc(F)cc2)SC(=S)N1NS(=O)(=O)c1ccccc1`: 5.39% (inactive).
Regarding `Cc1cc(C(=O)NNS(=O)(=O)c2ccccc2C(F)(F)F)nn1C(C)(C)C`, the inhibition was -0.0808% (inactive).
Next, `C[C@@H]1CN([C@@H](C)CO)C(=O)c2cccc(NS(=O)(=O)c3ccc(F)cc3)c2O[C@H]1CN(C)C(=O)NC1CCCCC1`: 4.79% (inactive); `Cc1cc(CNCc2c(C(=O)N(C)Cc3ccccc3)nc3ccccn23)nn1C`: -2.9% (inactive); `CCC(=O)Nc1ccc2c(c1)nc(CCN1CCN(c3ccccn3)CC1)n2C`: -0.459% (inactive).
Consider `O=c1[nH]c(CCl)nc2cc(-c3ccc(Cl)cc3)sc12`, for which the inhibition was 1.98% (inactive).
Take `O=C(COC(=O)c1cc(=O)[nH]c2ccccc12)Nc1nc(-c2cccc(Br)c2)cs1`: the inhibition is 42.5% (active).
As for `COc1cc(C(=O)Nn2c(O)c(C3=c4ccccc4=NC3=O)sc2=S)ccc1O`, the inhibition is 9.44% (inactive).
For the molecule `CCOc1cc(/C=N/NC(=O)c2c(C)nc3ccc(Cl)cn23)ccc1O`, the inhibition is -0.152% (inactive).
Take `CN(C(=O)COC(=O)c1cc(-c2ccco2)nc2ccccc12)C1CCS(=O)(=O)C1` (centres undefined): the inhibition was 87.6% (active).
In the case of `O=C(CSc1ncn[nH]1)Nc1nc(-c2cccc([N+](=O)[O-])c2)cs1`, the inhibition is -5.15% (inactive).
Regarding `Cc1cc(C(=O)OC(C)C(=O)NC2CCCCC2C)c(C)o1` (centres undefined), the inhibition was -0.327% (inactive).
Regarding `COCCNC(=O)CN(Cc1ccco1)C(=O)CCC(=O)Nc1nccs1`, the inhibition is -5.06% (inactive).
Take `COc1ccc(NS(=O)(=O)c2ccc(O)c(C(=O)OCC(=O)NC3CCCCC3)c2)cc1`: the inhibition was -4.71% (inactive).
Next, `CCCCC(=O)Nc1c2c(nn1-c1ccc([N+](=O)[O-])cc1)CS(=O)(=O)C2`: -6.61% (inactive).
`CCCN(CCC)c1ccc(C(O)c2nnc(-c3ccccc3)o2)cc1` (centres undefined): the inhibition is 3.67% (inactive).
With `Cc1cccc(N2CCN(C(=O)/C=C/c3ccco3)CC2)c1C`, the inhibition is -1.19% (inactive).
On to `CCOc1ccccc1C1CC(c2ccc(Cl)cc2)Nc2nc(N)nn21` (centres undefined), for which the inhibition was 9.48% (inactive).
For `CC(C)(C)c1ccc(Cn2nnc3c(=O)[nH]c(C4CCCN(C(=O)c5ccco5)C4)nc32)cc1` (centres undefined), the inhibition was 4.55% (inactive).
As for `Cc1cc2nc(-c3ccc(F)cc3)c(Cc3ccsc3)n2c(C)c1Br`, the inhibition was 16.1% (inactive).
`Cc1cc(Br)cn2c(Cc3ccsc3)c(-c3ccc(C#N)cc3)nc12`: the inhibition is -0.162% (inactive).
The figure for `COc1ccc(/C=C/C(=O)c2c(O)cc(OC)cc2OC)cc1` is -0.858% (inactive); for `CCOc1ccc(NC(=O)c2ccc(CSc3nnnn3C)cc2)cc1` it is -3.76% (inactive).
In the case of `CCOC(=O)N1CCC(NC(=O)CCc2cn(C)c3ccccc23)CC1`, the inhibition is 0.741% (inactive).
With `Cc1nc(N2CCOCC2)c2c(C)c(C(=O)Nc3ccc(C(F)(F)F)cc3)sc2n1`, the inhibition was -4.82% (inactive).
Next, `Clc1ccc(-c2cc(C3CCNCC3)[nH]n2)c(Cl)c1`: -5.2% (inactive).
For `COc1ccc2c(-c3ccccc3)cc(SCC(=O)N(C)C3CCS(=O)(=O)C3)nc2c1` (centres undefined), the inhibition was -1.73% (inactive).
For the molecule `O=C(NCCc1cccc(F)c1)C1CC(O)CN1C(=O)Nc1ccccc1` (centres undefined), the inhibition is 0.207% (inactive).
With `CCC(NC(=O)c1cc(COc2ccc(F)c(F)c2)on1)c1ccncc1` (centres undefined), the inhibition was 48.1% (active).
For `CC(C)(C)C1C/C(=C/c2ccco2)C(=O)/C(=C/c2ccco2)C1` (centres undefined), the inhibition is 41.6% (active).
In the case of `Clc1ccccc1CSc1nnc(-c2ccco2)c(-c2ccco2)n1`, the inhibition was 29.3% (active).
The figure for `O=C(O)c1ccc(NN=CC2=C(N3CCOCC3)/C(=C/c3ccccc3)CC2)cc1` is 19.5% (inactive); for `CCCCN(C=O)c1c(CC)nc2c(OCc3ccccc3C(=O)OC)cccn12` it is 3.2% (inactive).
With `COc1ccc(Cc2nnc(NC(=O)Cc3cccs3)s2)cc1`, the inhibition was 32.5% (active).
Consider `O=C(CC(NS(=O)(=O)c1ccc(Cl)cc1)c1ccco1)NC1CCCC1` (centres undefined), for which the inhibition was 1.19% (inactive).
On to `O=C(COC(=O)c1cc(=O)[nH]c2ccccc12)NCc1cccc(Cl)c1`, for which the inhibition was 0% (inactive).
For `CC1=CC(=O)C=CC1(C)C(Cl)(Cl)Cl` (centres undefined), the inhibition is 4.28% (inactive).
Consider `Cn1cccc1Cc1nnc(SCC(=O)NCc2ccc3c(c2)OCO3)n1CCc1ccccc1`, for which the inhibition was 7.11% (inactive).
On to `CC(=O)NCCn1c(SCC(=O)Nc2ccc(C)cc2)nc2ccccc2c1=O`, for which the inhibition was -6.19% (inactive).
Turning to `COc1ccc(C(C#N)(CC(=O)O)c2cnccn2)cc1OC` (centres undefined), the inhibition was -3.22% (inactive).
Consider `COc1ccc(Cl)cc1-n1c(=S)sc2c(=O)n(-c3ccc(F)cc3)c(SCC(=O)O)nc21`, for which the inhibition is -1.15% (inactive).
Next, `O=C(CSc1nnc(-c2cccnc2)n1Cc1ccco1)c1ccc(Cl)c(Cl)c1`: 30.6% (active).
Turning to `NC(CSC1(c2ccccc2)c2ccccc2-c2ccccc21)C(=O)O` (centres undefined), the inhibition is 27.6% (inactive).
Next, `CC(C)c1nc(CNC(=O)CC2C(=O)NCCN2Cc2ccoc2)cs1` (centres undefined): 0.09% (inactive); `O=C(NC(=O)N1CCSCC1)c1c(Cl)cccc1Cl`: 17.8% (inactive); `CCCOc1ccc(C2C(C(=O)c3ccc(C)o3)=C(O)C(=O)N2CCCn2ccnc2)cc1` (centres undefined): 17.5% (inactive).
As for `CC(c1ccccn1)N(C)C(=O)c1ccc2nc(Cc3cccc(Cl)c3)oc2c1` (centres undefined), the inhibition was -8.59% (inactive).
`COc1ccc(NS(=O)(=O)c2ccc(NC(=S)NC(=O)/C=C/c3ccc(C)cc3)cc2)nn1`: the inhibition is 52.5% (active).
Consider `Cc1nn2c(c1-c1ccccc1)N=C(c1ccco1)CC2c1ccccc1` (centres undefined), for which the inhibition is 35.5% (active).
With `COc1ccc(NC(=O)COc2ccc(C(=O)OCC(=O)N(C)C3CCS(=O)(=O)C3)cc2OC)cc1` (centres undefined), the inhibition was -2.63% (inactive).
On to `CCCn1c(C2CCCN2c2nc(-c3ccc(C)cc3)cs2)nc2cc(Cl)c(N3CCCCC3)cc21` (centres undefined), for which the inhibition was 7.02% (inactive).
Consider `COc1ccccc1-n1c(=S)[nH]c2c(sc(=S)n2-c2ccc(C)cc2C)c1=O`, for which the inhibition is 26.4% (active).
Turning to `COCCCn1c(C(=O)NC2CCCCC2)cc2c(=O)n3cccc(C)c3nc21`, the inhibition was 2.49% (inactive).
Take `Cc1ccc(N=C2NC(=O)/C(=C/C=C/c3ccco3)S2)cc1C`: the inhibition was 37.2% (active).
Next, `Cc1ccc(NC(=O)CN(C)S(=O)(=O)c2cnc[nH]2)cc1C`: -2.1% (inactive); `S=c1[nH]nc(NCCc2ccccc2)s1`: 6.24% (inactive).
Next, `Cc1ccc2nsnc2c1S(=O)(=O)N1CCCC1C(=O)O` (centres undefined): -6.81% (inactive); `Nc1cccnc1Sc1ccccc1`: -5.1% (inactive).
In the case of `CC(C)CC1C(=O)N(Cc2cn(Cc3ccco3)nn2)CCS(=O)(=O)N1Cc1ccc(-c2ccc(Cl)c(Cl)c2)cc1` (centres undefined), the inhibition is 35% (active).
For `Cc1ccc(C(=O)COC(=O)c2cccc(N3C(=O)c4c(C)nc5ccccc5c4C3=O)c2)cc1C`, the inhibition is 29.7% (active).
The figure for `Cc1ccc(C2CC(c3cccc(Br)c3)n3nc(N)nc3N2)cc1` (centres undefined) is 7.54% (inactive).
On to `Cc1nc(N2CCC(C)CC2)c2c(C)c(C(=O)Nc3cc(F)ccc3C)sc2n1`, for which the inhibition is 7.17% (inactive).
Next, `COCCNC(=O)C(c1ccc(C)cc1)N(C(=O)CCC(=O)Nc1ccccn1)c1cccc(C)c1` (centres undefined): -8.33% (inactive); `COc1ccc(CCNC(=O)/C(C#N)=C2\N=C(NC(=O)c3cccs3)c3ccccc32)cc1`: 2.29% (inactive); `COc1ccc(NC(=O)N(C)C[C@@H]2OCc3cn(nn3)CCCC(=O)N([C@H](C)CO)C[C@H]2C)c(OC)c1`: -0.14% (inactive).
`CCCCCOc1ccc(/C=C/C(=O)NCCc2nc3ccccc3[nH]2)cc1OC`: the inhibition was 0.224% (inactive).
Next, `COc1ccc(Cl)cc1C(=O)NNC(=S)NC1CCCC1`: 2.3% (inactive); `Cc1ccc(S(=O)(=O)N/N=C\c2cc3c(cc2[N+](=O)[O-])OCO3)cc1`: -4.98% (inactive).
Regarding `COc1cccc(CN(C)CC(=O)Nc2sc3c(c2C#N)CCC3)c1`, the inhibition was -5.48% (inactive).
With `Cn1c(SCC(=O)N/N=C/c2ccc(O)c(O)c2)nc2ccccc21`, the inhibition was -4.08% (inactive).
For `O=C(N/N=C/C=C/c1ccco1)c1cccs1`, the inhibition was 5.08% (inactive).
Next, `Cc1nn(CC(=O)Nc2ccc3c(c2)nc(CN2CCCCC2)n3C)c(=O)c2ccccc12`: -0.187% (inactive); `N#CC1=C(SCc2ccc(C#N)cc2)N=C(N)C(c2nc(-c3ccccc3)cs2)C12CCCCC2` (centres undefined): 39.1% (active).
